In PubChem BioAssay (EPA / NIEHS):
Several values for one entry are separate records, joined by “and”; a condition that tells them apart may be missing. Equal values may be shown once. A structure can be active in one record and inactive in another. Activity calls are given as the source filed them. How the source made its calls: active means hit-call score of the fitted dose curve at least 0.9, where 1 is the maximum; inactive means score below 0.9.

Assay: ATG_AP_1_CIS: Attagene CIS-FACTORIAL HepG2 Assay for human Activator Protein 1 (AP-1) (AID 2282931)
Conditions: HepG2 Attagene cis-factorial AP-1 reporter mRNA; actives raise or lower the signal
How it was run: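 Reporter transcripts were measured 24 h after dosing by RT-PCR and capillary electrophoresis of fluorescent fragments. Cells: HepG2 carrying transfected cis-regulated reporter constructs reading endogenous factor activity. Gain or loss fitted against DMSO.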

Compound | outcome | AC50
C[Si](C)(C)C(F)(F)C(F)(F)C(F)(F)F | inactive | –
FC(F)C(F)(F)COCC1CO1 (stereo not given) | inactive | –
CCN(CC)C(=S)SSC(=S)N(CC)CC | – | 25.8 µM (active)
CCOC(N)=O | inactive | –
CCc1cccc(CC)c1N | inactive | –
Cc1cccc(O)c1C | inactive | –
C[C@]12C=CC(=O)C=C1CC[C@H]1[C@@H]3C[C@@H](O)[C@](O)(C(=O)CO)[C@@]3(C)C[C@H](O)[C@@]12F | inactive | –
OCCOCCOCCO | inactive | –
Cc1nc(-c2ccccn2)ncc1C(=O)Nn1cc(C)c2cc(F)ccc21 | inactive | –
O=S(=O)(O)CCC(F)(F)C(F)(F)C(F)(F)C(F)(F)C(F)(F)C(F)(F)F | inactive | –
O=C1CN(N=Cc2ccc([N+](=O)[O-])o2)C(=O)N1 | – | 68.5 µM (active)
FC(F)(F)COC(OCC(F)(F)F)OCC(F)(F)F | inactive | –
FC(F)(F)C(F)(F)C(F)(F)C(F)(F)C(F)(F)C(F)(F)I | inactive | –
O=C(O)CO | inactive | –
O=C(Cl)C(F)(F)C(F)(F)C(F)(F)C(=O)Cl | inactive | –
NC(N)=O | inactive | –
OCc1c[nH]c2ccccc12 | – | 47.2 µM (active) [middle of 5 runs]
S=P(N1CC1)(N1CC1)N1CC1 | inactive | –
CCCCC(CC)C(=O)OCCOCCOCCOC(=O)C(CC)CCCC (stereo not given) | inactive | –
CC(C)c1nnc2ccc(-c3ocnc3-c3cc(F)ccc3F)cn12 | inactive | –
NCC(F)(F)C(F)(F)C(F)(F)C(F)(F)F | inactive | –
CCCCCCCCCCCCCCO | inactive | –
CCCCCCCCCC | inactive | –
OC(O)(C(F)C(O)(O)C(F)(F)F)C(F)(F)F | inactive | –
FC(F)=C(F)C(F)(F)C(F)(F)C(F)(F)C(F)(F)C(F)(F)C(F)(F)F | inactive | –
O=C(N[C@H](CO)[C@H](O)c1ccc([N+](=O)[O-])cc1)C(Cl)Cl | inactive | –
OCCC(F)(F)C(F)(F)C(F)(F)C(F)(F)F | inactive | –

Assay: ATG_AP_2_CIS: Attagene CIS-FACTORIAL HepG2 Assay for human Activator Protein 2 (AP-2) (AID 2282932)
Conditions: HepG2 AP-2 cis-reporter, Attagene transcription factor profiling; actives raise or lower the signal
How it was run: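 Cells (HepG2) transfected with promoter-driven reporter constructs, treated 24 h. Total RNA reverse-transcribed, reporter cDNA PCR-amplified, FAM-labelled by primer extension, digested, resolved by capillary electrophoresis. Activity fitted both directions versus DMSO.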

Compound | outcome | AC50
C[Si](C)(C)C(F)(F)C(F)(F)C(F)(F)F | inactive | –
FC(F)C(F)(F)COCC1CO1 (stereo not given) | inactive | –
CCN(CC)C(=S)SSC(=S)N(CC)CC | inactive | –
CCOC(N)=O | inactive | –
CCc1cccc(CC)c1N | inactive | –
Cc1cccc(O)c1C | inactive | –
C[C@]12C=CC(=O)C=C1CC[C@H]1[C@@H]3C[C@@H](O)[C@](O)(C(=O)CO)[C@@]3(C)C[C@H](O)[C@@]12F | inactive | –
OCCOCCOCCO | inactive | –
Cc1nc(-c2ccccn2)ncc1C(=O)Nn1cc(C)c2cc(F)ccc21 | inactive | –
O=S(=O)(O)CCC(F)(F)C(F)(F)C(F)(F)C(F)(F)C(F)(F)C(F)(F)F | inactive | –
O=C1CN(N=Cc2ccc([N+](=O)[O-])o2)C(=O)N1 | inactive | –
FC(F)(F)COC(OCC(F)(F)F)OCC(F)(F)F | inactive | –
FC(F)(F)C(F)(F)C(F)(F)C(F)(F)C(F)(F)C(F)(F)I | inactive | –
O=C(O)CO | inactive | –
O=C(Cl)C(F)(F)C(F)(F)C(F)(F)C(=O)Cl | inactive | –
NC(N)=O | inactive | –
OCc1c[nH]c2ccccc12 | inactive | –
S=P(N1CC1)(N1CC1)N1CC1 | inactive | –
CCCCC(CC)C(=O)OCCOCCOCCOC(=O)C(CC)CCCC (stereo not given) | inactive | –
CC(C)c1nnc2ccc(-c3ocnc3-c3cc(F)ccc3F)cn12 | inactive | –
CCCCCCCC1CCC(=O)O1 (stereo not given) | inactive | –
NCC(F)(F)C(F)(F)C(F)(F)C(F)(F)F | inactive | –
CCCCCCCCCCCCCCO | – | 166 µM (active)
CCCCCCCCCC | inactive | –
OC(O)(C(F)C(O)(O)C(F)(F)F)C(F)(F)F | – | 71 µM (active) and 18.9 µM (active)
FC(F)=C(F)C(F)(F)C(F)(F)C(F)(F)C(F)(F)C(F)(F)C(F)(F)F | inactive | –
O=C(N[C@H](CO)[C@H](O)c1ccc([N+](=O)[O-])cc1)C(Cl)Cl | inactive | –
OCCC(F)(F)C(F)(F)C(F)(F)C(F)(F)F | inactive | –

Assay: ATG_BRE_CIS: Attagene CIS-FACTORIAL HepG2 Assay for human Bone Morphogenetic Protein (BMP) Response Element (BRE) (AID 2282933)
Conditions: HepG2 BMP response element reporter, Attagene transcription factor profiling; actives raise or lower the signal
How it was run: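 Fluorescence-labelled reporter cDNA fragments, separated by capillary electrophoresis, gave the signal for this component of a 52-readout multiplex. HepG2 cells were transfected, exposed to chemicals for 24 h, and compared with DMSO using bidirectional fitting.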

Compound | outcome | AC50
C[Si](C)(C)C(F)(F)C(F)(F)C(F)(F)F | inactive | –
FC(F)C(F)(F)COCC1CO1 (stereo not given) | inactive | –
CCN(CC)C(=S)SSC(=S)N(CC)CC | – | 142 µM (active)
CCOC(N)=O | inactive | –
CCc1cccc(CC)c1N | inactive | –
Cc1cccc(O)c1C | inactive | –
C[C@]12C=CC(=O)C=C1CC[C@H]1[C@@H]3C[C@@H](O)[C@](O)(C(=O)CO)[C@@]3(C)C[C@H](O)[C@@]12F | inactive | –
OCCOCCOCCO | inactive | –
Cc1nc(-c2ccccn2)ncc1C(=O)Nn1cc(C)c2cc(F)ccc21 | inactive | –
O=S(=O)(O)CCC(F)(F)C(F)(F)C(F)(F)C(F)(F)C(F)(F)C(F)(F)F | inactive | –
O=C1CN(N=Cc2ccc([N+](=O)[O-])o2)C(=O)N1 | inactive | –
FC(F)(F)COC(OCC(F)(F)F)OCC(F)(F)F | inactive | –
FC(F)(F)C(F)(F)C(F)(F)C(F)(F)C(F)(F)C(F)(F)I | inactive | –
O=C(O)CO | inactive | –
O=C(Cl)C(F)(F)C(F)(F)C(F)(F)C(=O)Cl | inactive | –
NC(N)=O | inactive | –
OCc1c[nH]c2ccccc12 | inactive | 48.6 µM (active) and 85.4 µM (active) and 50.3 µM (active)
S=P(N1CC1)(N1CC1)N1CC1 | inactive | –
CCCCC(CC)C(=O)OCCOCCOCCOC(=O)C(CC)CCCC (stereo not given) | inactive | –
CC(C)c1nnc2ccc(-c3ocnc3-c3cc(F)ccc3F)cn12 | inactive | –
CCCCCCCC1CCC(=O)O1 (stereo not given) | inactive | –
NCC(F)(F)C(F)(F)C(F)(F)C(F)(F)F | inactive | –
CCCCCCCCCCCCCCO | – | 166 µM (active)
CCCCCCCCCC | inactive | –
OC(O)(C(F)C(O)(O)C(F)(F)F)C(F)(F)F | inactive | 6.79 µM (active)
FC(F)=C(F)C(F)(F)C(F)(F)C(F)(F)C(F)(F)C(F)(F)C(F)(F)F | inactive | –
O=C(N[C@H](CO)[C@H](O)c1ccc([N+](=O)[O-])cc1)C(Cl)Cl | inactive | –
OCCC(F)(F)C(F)(F)C(F)(F)C(F)(F)F | inactive | –
